Laboratory results: ChEMBL document CHEMBL3433997, “St. Jude Leishmania screening dataset” (2016)

Experiments:
Type in all cases: functional
[1] = molecular target: Solute carrier family 2, facilitated glucose transporter member 1 (Homo sapiens) (UniProt P11166); experiment: ST_JUDE_LEISH: Cytotoxicity at 2uM final concentration against transgenic Leishmania Mexicana promastigotes LmGLUT1 that are glucose transport deficient and complemented with the human glucose transporter GLUT1. Activity is measured by DNA content using SYBR green in vitro
[2] = molecular target: Hexose transporter 1 (Plasmodium falciparum) (UniProt O97467); experiment: ST_JUDE_LEISH: Cytotoxicity at 2uM final concentration against transgenic Leishmania Mexicana promastigotes LmPfHT that are glucose transport deficient and complemented with the Plasmodium falciparum hexose transporter. Activity is measured by DNA content using SYBR green in vitro
[3] = molecular target: Glucose transporter (Leishmania mexicana) (UniProt O61059); experiment: ST_JUDE_LEISH: Cytotoxicity at 2uM final concentration against transgenic Leishmania Mexicana promastigotes LmGT2 that are glucose transport deficient and complemented with the L. Mexicana glucose transporter 2. Activity is measured by DNA content using SYBR green in vitro

Sequence of Solute carrier family 2, facilitated glucose transporter member 1 (Homo sapiens) (P11166 whole entry): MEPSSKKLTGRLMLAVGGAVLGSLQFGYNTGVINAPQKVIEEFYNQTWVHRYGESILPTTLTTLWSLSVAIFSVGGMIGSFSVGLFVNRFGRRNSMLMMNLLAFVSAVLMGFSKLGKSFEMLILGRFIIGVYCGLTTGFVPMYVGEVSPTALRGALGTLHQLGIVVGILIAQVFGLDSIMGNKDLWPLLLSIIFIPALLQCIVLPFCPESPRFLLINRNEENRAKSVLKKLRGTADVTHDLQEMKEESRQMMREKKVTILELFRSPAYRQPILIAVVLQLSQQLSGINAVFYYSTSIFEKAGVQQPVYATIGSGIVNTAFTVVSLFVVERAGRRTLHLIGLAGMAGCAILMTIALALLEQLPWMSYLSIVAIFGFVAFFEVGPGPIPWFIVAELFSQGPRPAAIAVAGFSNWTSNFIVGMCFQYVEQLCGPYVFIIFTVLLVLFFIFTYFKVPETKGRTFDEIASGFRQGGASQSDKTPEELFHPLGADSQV

Compound | inhibition [1] [%] | inhibition [2] [%] | inhibition [3] [%]
Cc1ccc(OC2CCN(c3ccc(C(=O)NC4CC4)cn3)CC2)cc1 | 0.24 | 2.06 | 1.55
N#Cc1ccc(-c2nc3c(N4CCCC4)cccc3n2CCNCc2ccccc2)cc1 | 12.3 | 11 | 11.8
O=C(Nc1ccc2c(c1)CCN2C1CCN(Cc2ccc(F)cc2Cl)C1)c1ccco1 (configuration not stated) | 1.66 | 0.61 | 2.25
COc1cc(-c2nc3c4ccccc4c4ccccc4c3[nH]2)cc(OC)c1OC | 1.82 | 1.28 | 1.58
O=C(NCC1Cc2cc(Oc3ccccc3)ccc2O1)c1ccc([N+](=O)[O-])o1 (configuration not stated) | 7.98 | 10.4 | 3.24
CCOc1cc2ncnc(Nc3ccc(OCc4ccccc4OC)c(OC)c3)c2cc1OCC | 5.01 | 2.81 | 0.35
CC(=O)Nc1ccc(CN(C)C2CCN(c3cc(NC(=O)c4cccc(C)c4)ccn3)CC2)cc1 | 2.4 | 3.41 | 2.5
O=C(NCCN1CCCC1)c1ccc(-c2ccc(-c3nc4ccccc4[nH]3)s2)cc1 | 0.96 | -1.55 | 0.42
Cc1[nH]c(C)c(-c2ccc(-c3ccccc3F)nc2)c(=O)c1Cl | 1.2 | -2.36 | 1.16
Cc1cc(NCCc2ccccc2)nc(NC(=N)Nc2ccccc2Cl)n1 | 9.69 | 7.74 | 7.34
O=C(NCCNc1ccnc(Nc2ccc(F)cc2)n1)Nc1ccc2c(c1)OCO2 | 1.78 | 0.82 | 0.6
COc1cc(CCNc2nc(NCc3cccc4ccccc34)nc(N3CCC(N)CC3)n2)ccc1O | 5.69 | 4.98 | 2.74
Cc1ccc(C(O)CNc2ccnc(Nc3cccc(-c4csc(C)n4)c3)n2)cc1 (configuration not stated) | -0.56 | -1.05 | -1.54
Cc1ccc(NC(=O)c2ccc(NCCCN(C)Cc3ccccc3)c([N+](=O)[O-])c2)cc1F | 8.67 | 3.73 | 2.68
COc1cccc(C=Cc2nc(=O)c3ccccc3o2)c1OC | 4.18 | 0.32 | 0.45
CC(C)Nc1cc(C(=O)N[C@@H](Cc2ccccc2)[C@H](O)CNC2CCCCC2)cc(N2CCCCS2(=O)=O)c1 | 0.23 | 3.37 | 7.2
Cc1cc(CN2CCC(N3CC(c4ccccc4)(c4ccccc4)OC3=O)C2)ccc1O (configuration not stated) | 4.14 | 3.7 | 8.06
O=C(O)c1cccnc1Sc1ccc(Cl)cc1 | -0.75 | -0.76 | -0.47
Cc1nc(N)nc(N)c1-c1ccc(Br)cc1 | 9.9 | 8.21 | 7.53
CCN(CC)S(=O)(=O)c1ccc(C=CC(=O)Nc2cc(Cl)ccc2N2CCOCC2)cc1 | 6.36 | 4.63 | 5.02
NCCCNc1nccc(N2CCc3ncnc(Nc4ccc(OCc5cccc(F)c5)c(Cl)c4)c3C2)n1 | 2.13 | 4.48 | 4.02
c1ccc(CCNCc2ccc(-c3ccc(CNc4ccc5ncccc5c4)cc3)cc2)cc1 | 9.9 | 1.61 | 2.13
O=C(/C=C/c1ccc2ccccc2c1)NCCCCCN1CCC(c2c[nH]c3ccccc23)CC1 | 3.34 | 5.66 | 0.03
CN(c1ccc(NC(=O)Nc2cc(C(F)(F)F)ccc2F)cc1)c1ccnc(NCCN2CCCC2)n1 | 5.11 | 4.8 | 4.41
CC(C)CNCc1ccc(-c2ccc(CNC3CCN(Cc4ccccc4)CC3)cc2)cc1 | 0.98 | 4.82 | 5.31

Compound | inhibition [1] [%] | inhibition [2] [%] | inhibition [3] [%]
COc1ccc(-c2cccc(NC(=O)c3cccc(C#N)c3)c2)cc1CN(C)CCO | 3.7 | 5.06 | 5.5
O=C(Nc1cccc(-c2nc3ccccc3[nH]2)c1)c1ccc(-c2cccc([N+](=O)[O-])c2)o1 | 4.88 | 5.59 | 7.27
Cc1cccc2nc(-c3ccc(-c4cccc(NC(=O)c5cncn5C)c4)s3)[nH]c12 | 0.66 | 2.43 | -2.47
Fc1ccccc1CNc1ncc(-c2ccsc2)c(-c2nccs2)n1 | -0.99 | 0.2 | -3
CCC(C)CNC(=O)CN1CN(c2ccccc2)C2(CCN(C(=O)c3ccc(Br)cc3)CC2)C1=O (configuration not stated) | 0.35 | -0.13 | 0.82
COc1cc(Cc2cnc(N)nc2N)cc(OCCCCC#N)c1OC | 2.09 | 1.74 | 5.77
COc1cc2ccccc2cc1OCCCN1CCN(CC(c2ccc(F)cc2)N2CCN(C(C)C)CC2)CC1 (configuration not stated) | -2.97 | -0.78 | 2.29
CCCNCc1ccc(-c2ccc(CN(CCOC)C(=O)c3ccccc3)cc2)nc1 | 1.21 | 0.61 | 1.11
CCn1c(=O)c(C(=O)Nc2cc(Cl)c(OC)cc2OC)nc2ccccc21 | 11.7 | 9.32 | 10.5
COc1ccc(CNCCCCCNCc2ccc(Cl)c(Cl)c2)cc1Cl | 3.98 | 3.58 | 1.38
COc1ccc(S(=O)(=O)Nc2cc(C)cc(Br)c2OC)cc1N1CCN(C(=O)C(Cl)(Cl)Cl)CC1 | 0.75 | 0.79 | -0.68
O=C(NC(c1ccc(Cl)cc1)c1ccc2cccnc2c1O)c1ccccc1 (configuration not stated) | 0.27 | -0.02 | -2.91
C=CCOC(=O)N1CCC(CNCc2cccc(-c3cccc(-c4nc5cccc(C)c5[nH]4)c3)c2)C1 (configuration not stated) | 3.47 | 1.88 | 7.29
CN(Cc1cccc(O)c1)C1CCN(c2cc(NC(=O)c3ccc(F)cc3)ccn2)C1 (configuration not stated) | 1.94 | 2.9 | 3.61
CCCCc1cc(NCc2ccncc2)nc(Nc2ccc(C)cc2)n1 | 15.4 | 5.93 | 2.33
CCCc1c(C(=O)Nc2ccc3c(c2)CCN(C2CCC2)CC3)cnn1-c1ccc(Cl)cc1 | 5.65 | 4.4 | 2.6
Nc1nc(N)c2c(ccc3c2ccn3C2C=CCCC2)n1 (configuration not stated) | 56.1 | 71.8 | 34.4
COc1cc(C=C(C2=NC(=O)CS2)c2nc3cccnc3n2C)ccc1O | 5.2 | 5.56 | 4.82
NC(=O)Nc1ccc2cn[nH]c2c1 | -0.02 | 0.57 | 0.33
CC(CNC1CCN(CCn2c(=O)ccc3ccc(F)cc32)CC1)c1ccccc1 (configuration not stated) | -1.82 | -1.07 | -0.24
CCC/C=C/c1c(CNCCCNc2cc(=O)c3ccccc3[nH]2)sc(CC)c1Br | 0.5 | 1.29 | 0.32
CN(C)CCOc1cc(NC(=O)Nc2cccc([N+](=O)[O-])c2)ccc1I | 13 | 14.6 | 15.7
COc1ccc2nccc([C@@H](O)CN3CCC(NC(=O)c4ccc(-c5ccccc5)s4)CC3)c2c1 | 9.94 | 14.6 | 4.67
C=C(C)C1CC=C(CN2CCC(N3CCc4cc(NC(=O)c5cc(C)on5)ccc43)C2)CC1 (configuration not stated) | 2.54 | 4.39 | 4
O=c1cc(NCCCNCc2cc(C(F)(F)F)ccc2Cl)[nH]c2ccccc12 | -0.91 | 0.29 | -1.57

Compound | inhibition [1] [%] | inhibition [2] [%] | inhibition [3] [%]
CC(C)(C)c1cc(C(=O)N2CCN(c3cnccn3)CC2)n(Cc2ccccc2)n1 | 4.57 | 4.68 | 4.9
Fc1ccc(Nc2ccnc3cc(-c4ccc(CNCCN5CCOCC5)o4)ccc23)c(Cl)c1 | 2.04 | 2.02 | 2.34
O=C(Nc1ccccc1O)c1ccc(S(=O)(=O)c2ccc(Cl)cc2)cc1 | 5.52 | 4.67 | 6.69
Cc1cccc(CN2CCCN(Cc3ccc(C(=O)Nc4ccc(Cl)cc4)cc3)CC2)c1 | 11.2 | 11.3 | 7.83
CC(C)Nc1nc(NC2CCCCC2)nc(N2CCCCCCC2)n1 | 19.3 | 17.4 | 11.6
FC(F)(F)c1ccc2[nH]c(-c3cccc(-c4cccc(CNCCN5CCNCC5)c4)c3)nc2c1 | -0.06 | 3.11 | 1.99
Cc1cc(N[C@@H](Cc2ccccc2)C(=O)NCCc2ccccc2)nc(NCCc2ccc(F)cc2)n1 | -1.91 | -1.86 | -1.12
Cn1cc(-c2ccccc2C(=O)O)c(=O)c2cc(Cl)ccc21 | 2.25 | 1.87 | 2.49
O=C(N[C@@H](CC1CCCCC1)C(=O)NCCN1CCCC1)c1ccc(O)c(-c2ccc(Cl)c(Cl)c2)c1 | 0.12 | 0.41 | 0.58
COc1cc(C(=O)NCCCN2CCN(c3cccc(Cl)c3)CC2)ccc1-c1nc2cc(Cl)c(F)cc2[nH]1 | 1.22 | 0.6 | 0.03
CCCNCc1ccc(-c2ccc(CN(CCOC)C(=O)CCCOCc3ccccc3)cc2)nc1 | 3.08 | 1.41 | 0.45
NC(CC1CC(=O)N1CC(=O)O)C(=O)O (configuration not stated) | 8.57 | 7.82 | 8.53
CCOc1ccc(Nc2ccc3nonc3c2S(=O)(=O)Nc2ccc(OCC)cc2)cc1 | -0.07 | -0.32 | -0.61
Cc1ccc(S(=O)(=O)n2cc(-c3ccnc(N)c3)c3cc(Br)cnc32)cc1 | 4.4 | 4.2 | 1.4
Cc1cc(-c2ccc(S(=O)(=O)Nc3cc4c(cc3OC(C)C)CCN(C)CC4)cc2)ccc1Cl | -2.82 | -1.99 | -2.35
COc1ccc2nccc([C@@H](O)CN3CCC(NS(=O)(=O)c4cc(Br)c(Br)s4)CC3)c2c1 | 3.72 | 2.36 | 1.8
COc1ccc2[nH]c(C(=O)Nc3ccc4[nH]c(-c5ccccc5)nc4c3)cc2c1 | 4.44 | 2.1 | 0.82
CCOC(=O)c1ccc(NC(=O)N(Cc2ccc(-c3cccc(CN4CCNCC4)c3)cc2)C2CCN(Cc3ccccc3)CC2)cc1 | 2.49 | 1.96 | 7.56
Cc1c(-c2cccc(CNCCc3ccc(Cl)cc3)c2)cnc(N)c1C | -3.87 | -2.81 | -1.41
CS(=O)(=O)CCNCc1nc(-c2ccc3c(Nc4ccc(Oc5ccccn5)cc4)ccnc3c2)cs1 | 5.17 | 4.96 | 2.64
Oc1ccc(-c2ccccc2)cc1CN1CCCCCC1 | 1.18 | 2.49 | 1
CCCCOc1ccc(C(=O)C(CCC(CNC(C)(C)C)C(=O)c2ccc(OCCCC)cc2)CNC(C)(C)C)cc1 (configuration not stated) | 43.9 | 12.2 | 31.8
Cc1nc2ccc3ccc(CNc4ccc(C(=O)N[C@@H](CCC(=O)O)C(=O)N[C@@H](Cc5cccs5)C(=O)O)c(F)c4)cc3c2c(=O)[nH]1 | 6.55 | 7.51 | 6.36
Cc1cc(N[C@@H](Cc2ccccc2)C(=O)Nc2ccccc2)nc(NCCc2ccccc2)n1 | 3.8 | 5.68 | 0.11
